Inconclusive results are not listed. A call without a number means that no potency is given here. Activity calls are given as the source filed them. Calls follow the shape of the dose curve; as a rule, active = well fitted activation curve with a large enough effect in the repeat runs; inconclusive = weak or mixed curves; inactive = flat fitted curve, though single readings scatter.
Assay: A CellTox Green Cytotoxicity Assay to monitor cytotoxicity in HepG2 cells - 16 hour (AID 1224876); also: nearly all actives have a fitted effect of over 45% in size
Conditions: CellTox Green fluorescence; series mostly up to 76.8 µM
From the text: National Center for Advancing Translational Sciences [NCATS]
NIH Chemical Genomics Center [NCGC]
U.S. Environmental Protection Agency [EPA]
National Institutes of Environmental Health Sciences [NIEHS]
National Toxicology Program [NTP]
Cell-based models are critical for drug discovery. Determining the natural cytotoxic effects resulting from test compounds is an essential research activity. A CellTox Green Cytotoxicity Assay to monitor cytotoxicity in real time of continues cell culture during 40 hours of the compound treatment was used to screen Tox21 10K library compounds in HepG2 cells. CellTox Green Cytotoxicity Assay is a nonlytic, homogeneous, biofluorescent method to measure cytotoxicity in cell culture after experimental manipulation. The assay system uses a proprietary asymmetric cyanine dye that is excluded from viable cells but preferentially stains the dead cell's DNA. […] Viable cells produce no appreciable increases in fluorescence. Therefore, the fluorescence signal produced by the binding interaction with dead cell DNA is proportional to cytotoxicity.
The mixture of HepG2 cell suspension and reagents were dispensed at 600cells/6 ul/well in 1536-well tissue culture treated black solid bottom plates using a Multidrop dispenser. After the assay plates were incubated at a 37 C/5% CO2 incubator for 5 hours, 23 nL of compounds dissolved in DMSO, positive and negative controls was transferred to the assay plate by a pintool work station. The plates were incubated at 37 C for 40 hours. The fluorescence intensity were measured at 0h, 8h, 16h, 24h, 32h and 40h time points using ViewLux plate reader during compound treatment.
For `CCc1ccccc1O`, the Potency was “inactive”. In the case of `Cc1ccc(N)c(S(=O)(=O)O)c1`, the Potency is reported as “inactive”. In the case of `Oc1ccc2ccccc2c1N=Nc1ccccc1`, the Potency is reported as “inactive”. In the case of `CC1=CC[C@H]2C[C@@H]1C2(C)C`, the Potency is reported as “inactive”. In the case of `ClC1=C(Cl)C(Cl)(Cl)C(Cl)=C1Cl`, the Potency is reported as “inactive”. With `CCCCC(CC)COC(C)=O` (stereo not given) the Potency was “inactive”. For `O=S(=O)(Oc1ccc(Cl)cc1Cl)c1ccccc1`, the Potency was “inactive”. With `CCCCOCCOCCOC(=O)CCCCC(=O)OCCOCCOCCCC` the Potency was “inactive”. For `CCOC(=O)/C=C\C(=O)OCC`, the Potency was “inactive”. With `c1ccc2[nH]cnc2c1` the Potency was “inactive”. In the case of `CC(C)n1c(/C=C/[C@@H](O)C[C@@H](O)CC(=O)O)c(-c2ccc(F)cc2)c2ccccc21`, the Potency is reported as “inactive”. For `COC(=O)Nc1nc2ccc(Sc3ccccc3)cc2[nH]1`, the Potency was “inactive”. With `CC[Si](OC(C)=O)(OC(C)=O)OC(C)=O` the Potency was “inactive”. For `O=C(c1cc(O)c(O)c(O)c1)c1ccc(O)c(O)c1O`, the Potency was “inactive”. With `C=C1CC[C@H](O)CC1=C/C=C1\CCC[C@]2(C)[C@@H]([C@H](C)/C=C/[C@H](C)C(C)C)CC[C@@H]12` the Potency was “inactive”. In the case of `CC1(C)CC(N=C=O)CC(C)(CN=C=O)C1` (stereo not given), the Potency is reported as “inactive”. For `CCCCCCCCC`, the Potency was “inactive”. For `O=Nc1ccc(O)cc1`, the Potency was “inactive”. With `Cn1c([N+](=O)[O-])cnc1COC(N)=O` the Potency was “inactive”. With `O=C(Cl)c1c(Cl)c(Cl)c(C(=O)Cl)c(Cl)c1Cl` the Potency was “inactive”. With `CCCCC/C=C\C/C=C\CCCCCCCC(=O)OC` the Potency was “inactive”. With `C=CC(=O)OCCCCCCCC(C)C` the Potency was “inactive”. In the case of `CCCCC(CC)COC(=O)CCCCCCCC(=O)OCC(CC)CCCC` (stereo not given), the Potency is reported as 49 µM (active). In the case of `S=c1nc[nH]c2nc[nH]c12`, the Potency is reported as “inactive”. With `CC(C)(C)C1CCC(O)CC1` (stereo not given) the Potency was “inactive”. With `CC1CC(OC(=O)c2ccccc2O)CC(C)(C)C1` (stereo not given) the Potency was “inactive”. In the case of `OCCOCCOCCOCCO`, the Potency is reported as “inactive”. With `O=C1N=C(O)CN1/N=C/c1ccc(-c2ccc([N+](=O)[O-])cc2)o1` the Potency was “inactive”. For `Oc1ccc2ccccc2c1`, the Potency was “inactive”. With `Nc1nc2ncc(CNc3ccc(C(=O)N[C@@H](CCC(=O)O)C(=O)O)cc3)nc2c(=O)[nH]1` the Potency was “inactive”. With `COC(=O)c1ccc(C(=O)OC)cc1` the Potency was “inactive”. In the case of `CCc1ccc(O)cc1`, the Potency is reported as “inactive”. In the case of `CN(C)c1ccc(C(=N)c2ccc(N(C)C)cc2)cc1`, the Potency is reported as “inactive”. For `CC(C)Cc1ccccc1`, the Potency was “inactive”. With `CC1=C(CC(=O)O)c2cc(F)ccc2/C1=C\c1ccc(S(C)=O)cc1` (stereo not given) the Potency was “inactive”. With `Cc1cc(O)c2c(c1)C(=O)c1cc(O)cc(O)c1C2=O` the Potency was “inactive”. With `Cc1ccc(C)c(C)c1` the Potency was “inactive”. In the case of `CC1Cc2ccccc2N1NC(=O)c1ccc(Cl)c(S(N)(=O)=O)c1` (stereo not given), the Potency is reported as “inactive”. For `Clc1ccc(Cl)c(Cl)c1Cl`, the Potency was “inactive”. For `Oc1c(Cl)cc(Cl)c(Cl)c1Cl`, the Potency was “inactive”.

Reference: PubChem BioAssay (Tox21)
Potency is read from the fitted curve at half-maximal effect.
